BAZ2B inh: inhibitors of human BAZ2B bromodomain. Q9UIF8. AlphaScreen BAZ2B-H3K14Ac peptide displacement. Potency, µM (doses to about 114 µM), for inactives: at the highest dose activity change, negative = inhibition, hits mostly inhibitors. 4.4% of 360,000 active. AID 504333; also: % is scaled to controls: 0 for no effect and ±100 for the full control effect; nearly all actives have a fitted effect of over 60% in size
Target sequence (Q9UIF8 whole entry, looked up): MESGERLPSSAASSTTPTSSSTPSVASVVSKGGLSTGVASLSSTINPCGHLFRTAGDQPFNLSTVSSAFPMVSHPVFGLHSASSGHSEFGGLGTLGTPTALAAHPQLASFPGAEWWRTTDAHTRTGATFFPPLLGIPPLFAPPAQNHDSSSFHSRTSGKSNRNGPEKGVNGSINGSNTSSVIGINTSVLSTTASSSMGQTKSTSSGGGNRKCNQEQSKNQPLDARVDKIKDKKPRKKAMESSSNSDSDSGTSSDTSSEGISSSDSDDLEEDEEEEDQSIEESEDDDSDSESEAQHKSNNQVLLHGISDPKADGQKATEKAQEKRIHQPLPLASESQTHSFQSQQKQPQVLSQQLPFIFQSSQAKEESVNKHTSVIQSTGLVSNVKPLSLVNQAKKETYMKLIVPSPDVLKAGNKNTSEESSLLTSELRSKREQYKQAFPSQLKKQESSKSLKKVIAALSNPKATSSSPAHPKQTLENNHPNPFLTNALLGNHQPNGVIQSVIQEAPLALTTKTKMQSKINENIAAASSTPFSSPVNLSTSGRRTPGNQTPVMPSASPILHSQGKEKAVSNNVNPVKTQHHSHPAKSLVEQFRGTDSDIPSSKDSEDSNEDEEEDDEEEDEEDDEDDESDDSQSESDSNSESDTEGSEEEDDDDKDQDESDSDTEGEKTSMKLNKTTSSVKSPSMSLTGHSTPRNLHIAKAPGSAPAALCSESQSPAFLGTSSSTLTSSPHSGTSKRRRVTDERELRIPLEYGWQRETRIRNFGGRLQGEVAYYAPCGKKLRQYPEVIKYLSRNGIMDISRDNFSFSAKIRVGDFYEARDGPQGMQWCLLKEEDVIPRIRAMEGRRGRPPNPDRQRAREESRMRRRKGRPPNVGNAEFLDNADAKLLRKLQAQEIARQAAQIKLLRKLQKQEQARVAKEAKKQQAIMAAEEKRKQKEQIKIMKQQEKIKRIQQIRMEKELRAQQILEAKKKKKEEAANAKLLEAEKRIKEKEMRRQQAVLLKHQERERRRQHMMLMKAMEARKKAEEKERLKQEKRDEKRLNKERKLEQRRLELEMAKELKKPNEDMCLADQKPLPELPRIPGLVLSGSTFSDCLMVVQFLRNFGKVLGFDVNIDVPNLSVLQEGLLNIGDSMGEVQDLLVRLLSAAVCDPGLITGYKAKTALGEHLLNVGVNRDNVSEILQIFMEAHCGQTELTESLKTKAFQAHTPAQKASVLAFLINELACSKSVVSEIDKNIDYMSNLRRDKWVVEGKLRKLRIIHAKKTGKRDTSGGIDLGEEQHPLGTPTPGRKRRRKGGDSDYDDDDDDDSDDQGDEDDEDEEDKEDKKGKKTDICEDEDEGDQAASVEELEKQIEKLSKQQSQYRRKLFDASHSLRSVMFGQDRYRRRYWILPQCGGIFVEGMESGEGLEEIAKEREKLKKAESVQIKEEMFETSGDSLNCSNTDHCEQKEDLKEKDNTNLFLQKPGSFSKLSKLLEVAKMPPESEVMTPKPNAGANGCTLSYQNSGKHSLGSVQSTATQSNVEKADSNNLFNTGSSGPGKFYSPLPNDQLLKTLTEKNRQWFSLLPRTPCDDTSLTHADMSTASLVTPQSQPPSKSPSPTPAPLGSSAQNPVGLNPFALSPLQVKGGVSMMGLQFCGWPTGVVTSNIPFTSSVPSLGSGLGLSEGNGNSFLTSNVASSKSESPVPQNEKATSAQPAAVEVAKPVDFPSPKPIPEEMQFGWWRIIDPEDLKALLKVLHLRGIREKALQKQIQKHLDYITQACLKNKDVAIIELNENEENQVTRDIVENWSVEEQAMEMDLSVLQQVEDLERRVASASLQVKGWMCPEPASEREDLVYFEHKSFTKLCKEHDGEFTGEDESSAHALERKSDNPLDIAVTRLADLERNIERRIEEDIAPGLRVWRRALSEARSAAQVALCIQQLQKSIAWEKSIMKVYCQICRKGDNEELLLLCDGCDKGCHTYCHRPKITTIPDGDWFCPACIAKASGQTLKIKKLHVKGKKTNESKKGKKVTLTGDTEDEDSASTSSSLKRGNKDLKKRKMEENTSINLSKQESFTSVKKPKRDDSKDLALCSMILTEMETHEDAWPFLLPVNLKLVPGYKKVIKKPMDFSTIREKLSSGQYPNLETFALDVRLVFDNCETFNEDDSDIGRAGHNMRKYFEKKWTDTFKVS
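Multi-concentration screen (max 110 uM) measuring displacement of acetylated histone H3 peptide from BAZ2B by AlphaScreen, using 50 nM protein, 50 nM peptide and 10 ug/mL streptavidin donor plus Ni-chelate acceptor beads.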
JMJD2A Tudor: blocks the human JMJD2A Tudor domain; Potency, µM (top dose mostly 114 µM), inactives show top-dose activity change, negative = inhibition, usual class: inhibitors; 4.4% of 390,000 active; O75164; AlphaScreen JMJD2A-Tudor / H3K4me3 peptide binding; also: % is scaled to controls: 0 for no effect and ±100 for the full control effect; nearly all actives have a fitted effect of over 50% in size
G9a block: blocks human histone lysine methyltransferase G9a; Potency, µM (doses to about 102 µM), without a hit: top-dose activity, negative = inhibition, actives largely listed as inhibitors; 8.8% of 350,000 active; Q96KQ7; G9a H3K9 monomethylation, AlphaScreen, 2 h; also: % is scaled to controls: 0 for no effect and ±100 for the full control effect; nearly all actives have a fitted effect of over 75% in size
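AlphaScreen detection with an anti-monomethyl H3K9 antibody quantified product after a 2 h room-temperature reaction containing 500 nM biotinylated H3K9 peptide, 20 µM SAM and 20 nM enzyme, which had been preincubated 15 min with compound.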
GLS inhibitor: glutaminase GLS (human) inhibition | O94925 | GLS enzymatic activity, qHTS titration | Potency, µM (titrated, usually from 45.5 µM), without a hit: at the top dose activity change, negative = inhibition, hits mostly inhibitors | 0.21% of 410,000 active; also: % is scaled to controls: 0 for no effect and ±100 for the full control effect
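Compounds were pin-transferred onto hKGA, after which L-glutamine (1 mM solution) and a detection mix of glutamate oxidase, HRP and Amplex Red were added. Initial and 30 min RT fluorescence reads were collected.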
HP1b chromo inh: inhibitors of HP1-beta chromodomain binding to methylated histone tails; P83916; AlphaScreen HP1-beta / biotin-H3K9me3 peptide binding; Potency, µM (doses to about 114 µM), for inactives: top-dose activity change, negative = inhibition, usual class: inhibitors; 0.56% of 390,000 active; AID 540317; also: nearly all actives have a fitted effect of over 70% in size
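HP1-beta protein (50 nM final) preincubated 30 min at room temperature with biotinylated H3(1-18)K9me3 peptide (50 nM) in PBS pH 7.4, 0.01% Tween-20, then compound added for 30 min. AlphaScreen streptavidin donor/nickel chelate acceptor beads (10 ug/mL final), 30 min dark, luminescence read.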
Starred values were filed as active, the others as inactive; ? = inconclusive; / = not tested or not shown; [ ] = dose if it differs, or a comment. Rows were chosen to be rich in hits. Some 10% of all compounds tested hit in one or more screens of this group. Calls follow the shape of the dose curve; as a rule, active = well fitted curve in the direction sought with a large enough effect; inconclusive = small, poorly fitted or top-dose-only effect, or another doubt; inactive = no such curve, though single readings can be large; an effect the other way counts as inactive or inconclusive. Potency is read from the fitted curve at half-maximal effect.

SMILES	BAZ2B inh	JMJD2A Tudor	G9a block	GLS inhibitor	HP1b chromo inh
O=C(NCCc1nnc2ccc(N3CCCCCC3)nn12)c1ccccc1	-20%	-6%	/	0%	7%
O=C(Nc1ccc(S(=O)(=O)Nc2nccs2)cc1)c1nn(-c2ccccc2)ccc1=O	?	11%	22µM*	-2%	51%
COc1ccc(-c2nc(S(=O)(=O)c3ccccc3)c(N3CCOCC3)o2)cc1	-29%	79µM*	?	0%	-1%
COc1ccc(N2CCN(CCCNC(=O)CN3CCN(Cc4ccccc4C)C3=O)CC2)cc1	32µM*	?	?	54%	?
S=c1[nH]nc(-c2ccco2)n1/N=C/c1ccccn1	50µM*	/	-120%	/	/
Cc1nc2ccccc2n1-c1ccccc1	13%	3%	-6%	-7%	34%
c1cn(CCCNC2=NCCCCC2)cn1	50µM*	-28%	-2%	3%	27%
COc1ccccc1OCCSc1nc2ccc([N+](=O)[O-])cc2s1	?	?	13µM*	5%	?
Cc1ccc(Nc2nc(N)c([N+](=O)[O-])c(N3CCC(C)CC3)n2)cc1C	25µM*	56µM*	?	1%	?
CN1CCN(C(c2ccc(Cl)cc2Cl)c2sc3nc(-c4ccco4)nn3c2O)CC1 (stereo not given)	-35%	-21%	-34%[59 µM]	2%	-8%
O=C(NCC(=O)N(CCc1ccccc1)C(C(=O)NC1CCCC1)c1cccnc1)c1ccco1 (stereo not given)	4%	-4%	?	2%	9%
O=C(NCC(c1ccco1)N1CCCCC1)c1ccc2c(c1)S(=O)(=O)c1ccccc1C2=O (stereo not given)	?	?	40µM*	-12%	6%
Cc1ccc2nc(SCC(=O)Nc3ncccn3)[nH]c2c1	?	-28%	/	-1%	31%
O=[N+]([O-])c1cc([N+](=O)[O-])c(Oc2cccc(Cl)c2Cl)cc1NN1CCCCC1	?	?	?	7%	-18%
COc1cccc(CNC(=O)[C@@H]2CCCN2C(=O)[C@@H]2CCCN2C(=O)c2cccc(Cl)c2)c1	/	/	/	-9%	/
COc1cc(NC(=O)c2ccc(Br)cc2)ccc1NC(=O)c1cc2ccccc2o1	11%	-5%	8%	-7%	26%
COc1ccc(-c2cn[nH]c2N)c(OC)c1	-10%	-31%	33%[59 µM]	18%	18%
CCc1sc(C(=O)Nc2ncccc2O)cc1C	50µM*	-22%	35µM*	28%	25%
COc1ccc(NCc2cccn2-c2nnc(N3CCCCC3)s2)cc1OC	-29%[57.1 µM]	?	?	18%	?
C/C(=N\NC(=O)c1ccc(N(C)C)cc1)c1ccc(C)cc1C	?	-26%	?	-16%	20%
COc1ccc(NC(=S)N(CCc2c(C)[nH]c3ccc(C)cc23)Cc2cccnc2)cc1	35µM*	50µM*	50µM*	3%	-22%
CC(=O)Nc1cc2c(cc1Cl)Cc1cc(Cl)ccc1-2	/	-11%	/	-1%	8%[57 µM]
O=S(=O)(c1ccc(Cl)cc1)N1CCN(Cc2c[nH]c3ccccc23)CC1	-36%	3%	-32%[59 µM]	/	26%
Cc1cc(C)c2c(N)c(C(=O)c3ccccc3)oc2n1	11%	-14%	?	2%	41%
CN(C)c1ccc(-c2nc3ccccn3c2/N=C/c2ccc(Br)cc2)cc1	11µM*	45µM*	10µM*	1%	?
SMILES	BAZ2B inh	JMJD2A Tudor	G9a block	GLS inhibitor	HP1b chromo inh
N#C/C(=N\Nc1ccccc1)C(=N)N1CCOCC1	-32%	-24%	-1%	-3%	-5%
Cc1cc(NC(=O)CSc2sc3c(O)cc(=O)[nH]c3c2C#N)ccc1Br	79µM*	-19%	35µM*	12%	7%
Cc1cccc(-c2nc(S(=O)(=O)c3ccc(F)cc3)c(NCCCN3CCOCC3)o2)c1	71µM*	?	/	5%	?
COc1cc(C2NC(=O)c3c(sc4c3CCN(C)C4)N2)cc(OC)c1OC (stereo not given)	-13%	-10%	?	2%	21%
Cc1cccc(N=Cc2cc3c(cc2[N+](=O)[O-])OCO3)c1	?	-26%	-5%[0.501 µM]	18%	?
CCc1nnc(NC(=O)CN2C(=O)c3ccccc3C2=O)s1	4%	-2%	1%[59 µM]	-5%	16%
CCn1cc(C(=O)OCC(=O)Nc2cccc(Cl)c2Cl)c(=O)c2ccc(C)nc21	/	-22%	13%	8%	32%
COC(=O)c1ccc(CCc2cc(O)ccc2O)cc1	/	6.3µM*	/	?	?
Cc1nc(CC(=O)N/N=C/c2ccc(OCC(=O)O)cc2)cs1	?	-28%	42%[59 µM]	-14%	74%
COc1ccccc1CCC(=O)N(CCC1=CCCCC1)c1c(N)n(Cc2ccccc2)c(=O)[nH]c1=O	5%	-14%	50µM*	4%	4%
CCOc1cc(CNCCc2ccccc2)ccc1OCC(=O)NC(C)(C)C	-2%	?	2%	0%	?
O=C(N/N=C\c1ccc(O)c([N+](=O)[O-])c1)c1ccccc1-n1cccc1	-35%	-21%	10%[59 µM]	33%	-3%
Cc1cccc(Nc2nc(N3CCOCC3)nc(N3CCOCC3)n2)c1	-35%	-23%	?	-2%	27%
C/C(=N/Nc1ncc(Br)cn1)c1ccc(Br)cc1	-1%	?	/	?	-14%
Cc1cc(=O)oc2cc(NC(=O)C(C)Oc3ccc(F)cc3)ccc12 (stereo not given)	6%	-19%	45µM*	0%	10%
Cc1ccc(Nc2nc(C3CC3)cs2)cc1	-5%	/	40µM*	/	/
NC(=O)C1CCCc2c1n(Cc1ccccc1)c1ccccc21 (stereo not given)	-12%	-31%	9%	1%	-12%
O=C(COC(=O)c1ccc(Cl)nc1)Nc1ccc(S(=O)(=O)N2CCCC2)cc1	9%	-10%	45µM*	-16%	48%
CSc1nc2c(c(=O)[nH]1)C(c1ccccc1)C1=C(CC(C)(C)CC1=O)N2 (stereo not given)	-23%	6%[11.4 µM]	7%	-2%	36%
CN(C)c1ccc(P(=O)(OC2CCCCC2)C(O)c2ccccn2)cc1 (stereo not given)	45µM*	?	/	3%	41%

Bioassay records: PubChem BioAssay, National Center for Advancing Translational Sciences (NCATS)
